KB-3-1 cytotox: qHTS assay for MDR1-selective chemotherapeutics: Primary screen using the parental adenocarcinoma cell KB-3-1. AID 1347075, 2019. 400,000 tested, 1.4% active. Potency, µM (top dose mostly 46.1 µM), actives largely listed as cytotoxic. KB-3-1 viability, CellTiter-Glo ATP luminescence, 72 h; also: % is scaled to controls: 0 for no effect and ±100 for the full control effect; nearly all actives have a fitted effect of over 60% in size
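Cytotoxicity in the drug-sensitive parental line KB-3-1 was scored as loss of CellTiter-Glo luminescence following 72 h incubation with compound. Values come from curve fitting of normalized concentration-response data.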
ELG1 DNA repair: qHTS screen for small molecules that inhibit ELG1-dependent DNA repair in human embryonic kidney (HEK293T) cells expressing luciferase-tagged ELG1; HEK293T ELG1-luciferase reporter, luminescence, 16 h; DNA damage induced by 5-fluorouridine; Potency, µM (doses to about 46.1 µM), for the others: at the top dose activity change, negative = inhibition, usual class: inhibitors; 330,000 tested, 2.3% active; also: % is scaled to controls: 0 for no effect and ±100 for the full control effect; nearly all actives have a fitted effect of over 55% in size
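Step one: seed 2,000 cells per well. Step two: pin-transfer compound or DMSO alongside 5-fluorouridine. Step three: incubate 16 hr, 37 °C, 5% CO2. Step four: add ONE-Glo, wait 30 min, read luminescence.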
SW480 rereplic: A quantitative high throughput screen for small molecules that induce DNA re-replication in SW480 colon adenocarcinoma cells; SW480 DNA re-replication, Hoechst DNA content imaging, 48 h; Potency, µM (top dose mostly 46.1 µM), inactives show top-dose re-replication activation, actives largely listed as activators; 340,000 tested, 1.8% active; AID 624297, 2012; also: % of control where 0% means no effect; nearly all actives have a fitted effect of over 55% in size
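Per well, 250 cells were exposed to pinned compound for 48 hr. Nuclear DNA was visualised with Hoechst (40 min, 37 C) and total object intensity recorded by fluorescence scanning.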
MCF10A rerep: A quantitative high throughput screen for small molecules that induce DNA re-replication in MCF 10a normal breast cells | MCF 10A DNA re-replication, Hoechst nuclear intensity, 48 h | Potency, µM (top dose mostly 46.1 µM), for inactives: top-dose activity, positive = re-replication, actives largely listed as activators | 350,000 tested, 2.9% active | AID 624296, 2012; also: % of control where 0% means no effect; nearly all actives have a fitted effect of over 50% in size
KB-V1 cytotox: qHTS assay for MDR1-selective chemotherapeutics: Primary screen using the drug-selected MDR subline cells KB-V1 | AID 1347076, 2019 | 400,000 tested, 3.4% active | Potency, µM (doses to about 46.1 µM), usual class: cytotoxic | KB-V1 MDR cells viability, CellTiter-Glo, 72 h; also: % is scaled to controls: 0 for no effect and ±100 for the full control effect; nearly all actives have a fitted effect of over 60% in size
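Cytotoxicity toward P-gp-expressing KB-V1 cells was determined as loss of CellTiter-Glo luminescence after 72 h at 37 degrees C. Compounds were tested in quantitative HTS format across a concentration range, with curves fitted to normalized data.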
Numbers without * were called inactive; i = inactive; ? = inconclusive; / = no result given; ! = not confirmed by another sample; [ ] = another dose, or the depositor's remark. The list is not random: actives were taken first. Their share in the collection is about 8.1%. Calls follow the shape of the dose curve; as a rule, active = well fitted curve in the direction sought with a large enough effect; inconclusive = small, poorly fitted or top-dose-only effect, or another doubt; inactive = no such curve, though single readings can be large; an effect the other way counts as inactive or inconclusive. Potency is read from the fitted curve at half-maximal effect.

SMILES	KB-3-1 cytotox	ELG1 DNA repair	SW480 rereplic	MCF10A rerep	KB-V1 cytotox
CN(C(=O)COC(=O)CSc1ccc(C(N)=O)cc1[N+](=O)[O-])C1CCCCC1	i	13.4%	-3.4%	-0.1%	i
COc1ccc(C(=O)C[C@@H]2OC[C@H](C)N2S(=O)(=O)c2ccc(C)cc2)cc1OC	i	/	/	/	?
O=C(Nc1nc(-c2cccc3ccccc23)cs1)c1cnccn1	i	-0.4%	?	18.4µM*	?
COc1ccc2nc(C)cc(N/N=C/c3cccc(OC)c3O)c2c1	i	2.1%	?	?	?
CCC(C)Sc1ccc(-c2nc3ccc(C)cn3c2NCc2ccccc2)cc1 (stereo not given)	?	?	22.8%	?	?
COc1cc(OC)c(C2=NOC(C(=O)Nc3cc(C)nn3-c3ccccc3)C2)cc1Cl (stereo not given)	i	-12.9%	0.8%	1.1%	18.4µM*
COc1ccc(CCNC(=O)COC(=O)CNS(=O)(=O)c2ccc(SC)c([N+](=O)[O-])c2)cc1	i	15.0%	?	?	?
COc1cccc(C2NC(=S)NC(C)=C2C(=O)c2ccccc2)c1OC (stereo not given)	1.84µM*	15.0%	5.8µM*	?	?
O=C(NC(c1ccccc1)c1ccccc1)C1(c2cccs2)CCOCC1	i	-9.4%	-0.1%	-0.1%	5.17µM*
COc1ccc(NC(=O)Cn2cc(C(=O)C3CCCCC3)c3ccccc32)cc1	i	/	/	/	i
O=c1[nH]c(C2CCN(S(=O)(=O)c3ccc(F)cc3)CC2)nc2c1nnn2Cc1ccc2c(c1)OCCO2	i	25.9µM*	10.5%	20.0%	i
COc1ccc(C2NC(c3ccc4c(c3)OCO4)=CC(c3ccccc3O)N2)cc1OC (stereo not given)	i	/	/	/	?
CCOC(=O)c1c(N)n(-c2ccc(N)cc2)c2nc3ccccc3nc12	i	9.2µM*	-325.4%	-6.9%	i
Cc1cc(C)c(NC(=O)c2cc(S(=O)(=O)N3CCN(c4ccccc4F)CC3)ccc2F)c(C)c1	i	/	/	/	i
CCC(CO)Oc1cc(NCc2ccc(C(C)(C)C)cc2)c2ncn(C(C)C)c2c1 (stereo not given)	?	?	-0.4%[9.22 µM]	-11.5%	?
O=C(c1cc(COc2c(F)cccc2F)on1)N1CCC(c2ccncc2)CC1	23.1µM*	?	-5.0%	?	?
Cc1nc(NCc2ccco2)c2c(C)c(C)sc2n1	11.6µM*	9.2µM*	?	23.6%	?
COc1ccc(C2NC(=O)NC(C)=C2C(=O)OCc2ccc3c(c2)OCO3)cc1OC (stereo not given)	i	10.3µM*	2.6%	-3.7%	i
COc1ccccc1-c1cnc(C(O)c2ccc(Cl)c(Cl)c2)[nH]1 (stereo not given)	?	/	/	/	23.1µM*
CN(C)CCN=Cc1c(O)n(-c2ccc(S(=O)(=O)N3CCOCC3)cc2)c(=O)c2ccccc12	i	10.6%	18.4µM*	-27.6%	i
Cc1cc(CN2CCCC(C(=O)Nc3cccc(-n4cccn4)c3)C2)cc(C)c1O (stereo not given)	i	?	-9.2%	13.9%	i
CN1/C(=C\C(=O)c2cccnc2)Sc2ccccc21	i	?	7.31µM*	28.4%	?
Cc1ccccc1CN1C(=O)/C(=C\c2ccc(C(=O)NCCN3CCOCC3)cc2)Sc2ccccc21	i	?	?	20.6µM*	i
O=C(C1CCN(S(=O)(=O)c2ccccc2)CC1)N1CCN(c2ccccc2)CC1	i	-8.4%	?	?	i
O=C(NCCOc1ccccc1)c1n[nH]c(=O)c2ccccc12	i	22.9%	-3.2%	19.7%	23.1µM*
COc1ccc(C)cc1NC(=O)c1cc(S(=O)(=O)N2CCCCC2)ccc1N1CCOCC1	i	14.6µM*	16.4%	-1.7%	i
Cc1ccccc1NC(=O)NNC(=O)CCc1ccccc1	i	-3.0%	-5.1%	1.6%	?

High-throughput results deposited in PubChem by National Center for Advancing Translational Sciences (NCATS).
